Results reported in PubChem BioAssay AID1159580 (chemical genetic matrix, 2015).
Hit rate of the full screen: of about 5,500 compounds, about 2,000 (36%) were called active. Roughly 18% stayed inconclusive and do not appear here. Cut-off read from the data, not from the text of the source: active = normalized growth mostly below about 0.91 (no sharp cut-off); inconclusive = no clear call, values can overlap the other calls; inactive = mostly above about 0.92. Some of the results follow.

Test: chemical genetic growth profiling, strain panel (AID 1159580);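 note: tested at 20 µM; growth read once vehicle control cultures reached saturation at 30 °C; 1 = growth at the plate median or of vehicle wells; lower values mean less growth of the strain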
Conditions: S. cerevisiae deletion strains, growth OD

Measured: normalized growth

COc1ccc(/C=C2\CC/C(=C\c3ccc(OC)c(OC)c3)C2=O)cc1OC
inactive: locus YAL013W, strain DEP1, stronger effect = lower value 0.988 | locus YBR229C, strain ROT2, stronger effect = lower value 0.998 | locus YCL061C, strain MRC1, stronger effect = lower value 0.996 | locus YDL101C, strain DUN1, stronger effect = lower value 0.974 | locus YDL134C, strain PPH21, stronger effect = lower value 1.02 | locus YDR150W, strain NUM1, stronger effect = lower value 0.904 | locus YEL061C, strain CIN8, stronger effect = lower value 0.986 | locus YGR078C, strain PAC10, stronger effect = lower value 0.978 | locus YGR229C, strain SMI1, stronger effect = lower value 1 | locus YHR030C, strain SLT2, stronger effect = lower value 0.902 | locus YHR087W, strain rtc3, stronger effect = lower value 0.977 | locus YJL187C, strain SWE1, stronger effect = lower value 1.01 | locus YJR043C, strain POL32, stronger effect = lower value 0.966 | locus YJR075W, strain HOC1, stronger effect = lower value 1.03 | locus YLR039C, strain RIC1, stronger effect = lower value 0.936 | locus YLR058C, strain SHM2 (second series), stronger effect = lower value 1.01 | locus YLR085C, strain ARP6, stronger effect = lower value 0.989 | locus YLR262C, strain YPT6, stronger effect = lower value 0.964 | locus YML094W, strain GIM5, stronger effect = lower value 1.03 | locus YMR219W, strain ESC1, stronger effect = lower value 0.995 | locus YMR263W, strain SAP30, stronger effect = lower value 0.973 | locus YMR307W, strain GAS1, stronger effect = lower value 0.817 | locus YNL128W, strain TEP1, stronger effect = lower value 0.997 | locus YNL153C, strain GIM3, stronger effect = lower value 0.989 | locus YNL298W, strain CLA4 (second series), stronger effect = lower value 0.987 | locus YNL322C, strain KRE1, stronger effect = lower value 0.999 | locus YNR030W, strain Alg12, stronger effect = lower value 0.974 | locus YPL055C, strain LGE1, stronger effect = lower value 0.907 | locus YPL241C, strain CIN2, stronger effect = lower value 0.974 | locus YPR135W, strain CTF4, stronger effect = lower value 0.919
